Most compounds without a hit are left out; they make up all but 8.7% or so of the library.
HP1b binding inh: inhibitors of HP1-beta chromodomain binding to methylated histone tails; 390,000 tested, 0.56% active; Potency, µM (titrated, usually from 114 µM), actives largely listed as inhibitors; AID 540317; P83916; AlphaScreen HP1-beta / biotin-H3K9me3 peptide binding; note: nearly all actives have a fitted effect of over 70% in size
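Compound inhibition of the preformed complex between 50 nM HP1-beta and 50 nM biotinylated H3K9me3 peptide was read by AlphaScreen. Buffer was PBS pH 7.4 with 0.01% Tween-20. Incubations ran 30 min at room temperature, with 10 ug/mL donor/acceptor beads.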
G9a block: G9a (human) methyltransferase inhibition. Q96KQ7. 350,000 tested, 8.8% active. Potency, µM (titrated, usually from 102 µM), hits mostly inhibitors. G9a H3K9 monomethylation, AlphaScreen, 2 h. AID 504332; note: nearly all actives have a fitted effect of over 75% in size
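G9a (20 nM) preincubated 15 min RT with compounds, then 500 nM biotinylated H3K9 peptide and 20 uM SAM added; 2 h RT reaction. Monomethyl-H3K9 product detected by AlphaScreen with anti-H3K9me1 antibody, streptavidin donor and anti-rabbit IgG acceptor beads.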
Sfp PPTase inh: blocks B. subtilis Sfp PPTase activity | Potency, µM, hits mostly inhibitors | Biochemical Sfp PPTase activity, qHTS | 310,000 tested, 3.5% active | Q9F4F7;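 note: the enzyme is Sfp with the accession as filed and its product quenches rhodamine fluorescence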
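Step 1, compound plus 15 nM Sfp-PPTase, 15 min, room temperature. Step 2, add rhodamine-CoA (5 uM) and BHQ-2-YbbR (12.5 uM). Step 3, read 525/598 nm fluorescence at 0 and 30 min.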
BAZ2B block: inhibitors of human BAZ2B bromodomain. AID 504333. Q9UIF8. 360,000 tested, 4.4% active. Potency, µM (series often up to 114 µM), usual class: inhibitors. AlphaScreen BAZ2B-H3K14Ac peptide displacement; note: nearly all actives have a fitted effect of over 60% in size
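BAZ2B (50 nM) with biotin-H3(5-23)K14Ac peptide (50 nM) in PBS pH 7.4, 0.01% Tween-20, preformed 30 min, then compound 30 min at room temperature; top concentration 110uM. AlphaScreen streptavidin donor/nickel chelate acceptor beads (10 ug/mL final), 20 min dark, signal read.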
JMJD2A Tudor: JMJD2A Tudor domain (human) inhibition; O75164; AlphaScreen JMJD2A-Tudor / H3K4me3 peptide binding; Potency, µM (doses to about 114 µM), actives largely listed as inhibitors; 390,000 tested, 4.4% active; note: nearly all actives have a fitted effect of over 50% in size
Target sequence (O75164 whole entry, looked up, the tested form may be a part): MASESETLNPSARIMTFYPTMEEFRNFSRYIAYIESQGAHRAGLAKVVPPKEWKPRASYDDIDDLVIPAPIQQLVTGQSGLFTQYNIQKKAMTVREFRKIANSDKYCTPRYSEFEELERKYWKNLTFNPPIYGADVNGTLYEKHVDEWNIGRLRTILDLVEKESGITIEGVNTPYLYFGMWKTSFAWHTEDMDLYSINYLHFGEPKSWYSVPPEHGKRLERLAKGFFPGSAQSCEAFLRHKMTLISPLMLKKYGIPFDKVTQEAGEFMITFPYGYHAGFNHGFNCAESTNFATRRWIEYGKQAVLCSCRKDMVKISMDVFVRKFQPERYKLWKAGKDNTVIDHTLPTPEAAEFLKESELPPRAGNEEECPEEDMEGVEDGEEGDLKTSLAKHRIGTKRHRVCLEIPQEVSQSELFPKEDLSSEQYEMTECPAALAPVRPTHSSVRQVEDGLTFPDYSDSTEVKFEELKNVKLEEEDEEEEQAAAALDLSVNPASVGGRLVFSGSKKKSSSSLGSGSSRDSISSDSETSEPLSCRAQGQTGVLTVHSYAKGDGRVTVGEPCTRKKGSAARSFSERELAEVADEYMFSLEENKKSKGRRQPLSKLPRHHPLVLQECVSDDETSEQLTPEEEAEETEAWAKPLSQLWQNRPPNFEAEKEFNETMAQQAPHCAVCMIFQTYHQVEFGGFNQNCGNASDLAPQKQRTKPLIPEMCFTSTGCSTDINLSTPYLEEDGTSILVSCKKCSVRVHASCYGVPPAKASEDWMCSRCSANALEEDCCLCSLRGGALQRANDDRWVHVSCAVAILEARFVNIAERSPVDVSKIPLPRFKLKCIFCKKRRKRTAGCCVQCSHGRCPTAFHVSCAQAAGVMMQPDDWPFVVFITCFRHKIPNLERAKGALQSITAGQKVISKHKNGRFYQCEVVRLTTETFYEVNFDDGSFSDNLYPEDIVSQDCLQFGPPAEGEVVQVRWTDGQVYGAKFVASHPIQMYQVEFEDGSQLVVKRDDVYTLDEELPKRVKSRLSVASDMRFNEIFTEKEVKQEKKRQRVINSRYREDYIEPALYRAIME
12-LOX inh: ALOX12 (human) lipoxygenase inhibition. P18054. 580,000 tested, 1.1% active. purified 12hLO, xylenol orange hydroperoxide absorbance. Potency, µM (titrated, usually from 108 µM), actives largely listed as inhibitors
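Purified human 12hLO (150 nM final) in 25 mM Hepes, 0.01% Triton X-100, pH 7.0 was preincubated 15 min at room temperature with compound. Then 40 uM arachidonic acid was added, 30 min. Hydroperoxide was read by Fe-XO absorbance ratio 573/405 nm.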
Of the large screens only hits and unclear results are named; the others gave an inactive call; ! = not confirmed by another sample. Calls come from the whole dose curve; as a rule, active = well fitted curve in the direction sought with a large enough effect; inconclusive = small, poorly fitted or top-dose-only effect, or another doubt; inactive = no such curve, though single readings can be large; an effect the other way counts as inactive or inconclusive.

CO[C@H]1COCCN(C(=O)c2cccc(F)c2)C1	none (no result: HP1b binding inh, G9a block, Sfp PPTase inh, BAZ2B block, JMJD2A Tudor)
Cc1cc(Cl)cc(C)c1OCCCCCn1ccnc1	G9a block inconclusive, BAZ2B block 32µM, JMJD2A Tudor inconclusive, 12-LOX inh inconclusive
CC(C)CC(=O)NCC12CC3CC(CC(C3)C1)C2	none (no result: HP1b binding inh, G9a block, Sfp PPTase inh, BAZ2B block, JMJD2A Tudor)
CNC(=O)NCCC1CCN(C(=O)Nc2cccc(Cl)c2)CC1	none (no result: HP1b binding inh, G9a block, Sfp PPTase inh, BAZ2B block, JMJD2A Tudor)
COc1ccc(-c2cc(C(F)(F)F)nc(S(C)(=O)=O)n2)cc1	12-LOX inh inconclusive
CC(N)=NCCCC[C@@H](N)C(=O)O	G9a block 10µM! (no result: HP1b binding inh, Sfp PPTase inh, BAZ2B block, JMJD2A Tudor, 12-LOX inh)
Cc1nc(-c2ccccn2)nc(SCC(=O)c2ccccc2)c1Cl	12-LOX inh inconclusive (no result: G9a block)
COc1ccc(O[C@H]2COCCN(Cc3cccc(OC)c3)C2)cc1	none (no result: HP1b binding inh, G9a block, Sfp PPTase inh, BAZ2B block, JMJD2A Tudor)
Fc1cc(Br)ccc1NC(=S)NCCc1ccccc1	12-LOX inh inconclusive
CCN(CC)c1ccc(NC(=O)COc2ccc(N(C)S(=O)(=O)c3cccs3)cc2)cc1	G9a block 7.94µM, Sfp PPTase inh inconclusive, BAZ2B block 10µM, JMJD2A Tudor inconclusive
N#Cc1ccc(CNc2ccc(F)cc2Cl)cc1	none (no result: HP1b binding inh, G9a block, Sfp PPTase inh, BAZ2B block, JMJD2A Tudor)
CC(=N)c1c(O)c2ccccc2oc1=O	none
CC(=O)Nc1cccc(O)c1	none
Cc1cc(-c2ccccc2)nc2cc(C(N)=O)nn12	G9a block 28.2µM
COc1ccc(CCN(C)CCC(=O)Nc2cc(C)ccc2C)cc1OC	none
COc1ccc(N(Cc2nc3nc(C)cc(=O)n3[nH]2)C(=O)c2ccccc2F)cc1	none (no result: HP1b binding inh, G9a block, Sfp PPTase inh, BAZ2B block, JMJD2A Tudor)
O=C(CSc1nccc(=O)[nH]1)c1ccccc1Br	G9a block 7.94µM, Sfp PPTase inh 50.1µM
COCCSc1nc2c(c(=O)[nH]c(=O)n2C)n1CCCc1ccccc1	Sfp PPTase inh inconclusive, 12-LOX inh 28µM! (no result: G9a block)
O=C(N1CCC(c2n[nH]c(=O)n2-c2ccccc2)CC1)C1(c2ccccc2)CC1	none (no result: HP1b binding inh, G9a block, Sfp PPTase inh, BAZ2B block, JMJD2A Tudor)
CCC(=O)Nc1ccc(C(=O)CSc2nnc(-c3ccccc3F)n2C2CC2)cc1	G9a block inconclusive
Cc1ccc(C2(O)CN(c3ccccc3C)C3=[N+]2CCS3)cc1 (stereo not drawn)	G9a block 31.6µM, 12-LOX inh inconclusive
COC(=O)c1c(-c2cccc(C)c2)csc1NC(=O)C1CCCO1 (stereo not drawn)	G9a block inconclusive
CCOc1ccc(OCC(=O)c2c(O)c3ccccc3oc2=O)cc1	HP1b binding inh inconclusive, G9a block 3.2µM, Sfp PPTase inh 28µM, BAZ2B block 50µM, JMJD2A Tudor 11µM, 12-LOX inh inconclusive
Cc1ccccc1-n1nc(-c2c(C)nc3scc(CC(=O)NC(C)C)n3c2=O)cc1C	none (no result: HP1b binding inh, G9a block, Sfp PPTase inh, BAZ2B block, JMJD2A Tudor)
C=CCNC(=O)NC(C)CC (stereo not drawn)	none (no result: HP1b binding inh, G9a block, Sfp PPTase inh, BAZ2B block, JMJD2A Tudor)
C=CCNC(=O)/C(C#N)=C/c1c(C)nn(-c2ccccc2)c1Cl	Sfp PPTase inh 79.4µM
O=C(Cc1c[nH]c2ncc(-c3ccc4c(c3)OCO4)cc12)N1CCOCC1	none (no result: HP1b binding inh, G9a block, Sfp PPTase inh, BAZ2B block, JMJD2A Tudor)
CCOC(=O)C1CCN(Cc2ccc(OC)c(C)c2OC)CC1	HP1b binding inh inconclusive, G9a block inconclusive, BAZ2B block 50µM, JMJD2A Tudor 1.1µM, 12-LOX inh inconclusive
Nc1ccc2nc(CCc3ccccc3)[nH]c2c1	G9a block 7.9µM, Sfp PPTase inh inconclusive, BAZ2B block inconclusive, JMJD2A Tudor inconclusive
O=C(O)c1ccc(N/N=C/c2cccc(F)c2)cc1	G9a block inconclusive
CCOC(=O)C(=O)NNc1ccc(C)cc1	G9a block inconclusive
Cc1nc(C)c(C(=O)N2CCc3onc(-c4cccc(F)c4)c3C2)s1	none (no result: HP1b binding inh, G9a block, Sfp PPTase inh, BAZ2B block, JMJD2A Tudor)
CN(Cc1ccccc1)C(=O)CCCc1c[nH]c2ccccc12	none (no result: HP1b binding inh, G9a block, Sfp PPTase inh, BAZ2B block, JMJD2A Tudor)
CCCCOC1(c2ccccc2)NC(=S)NN=C1c1ccccc1 (stereo not drawn)	G9a block 45µM (no result: HP1b binding inh, JMJD2A Tudor, 12-LOX inh)
CCN(Cc1ccccc1)C(=O)CNC(=O)Cc1c[nH]c2ccccc12	none (no result: HP1b binding inh, G9a block, Sfp PPTase inh, BAZ2B block, JMJD2A Tudor)
COc1cccc(-n2c(-c3ccc(C)cc3)cc3c2CC(C)(C)CC3=O)c1	G9a block inconclusive, BAZ2B block 11.2µM, JMJD2A Tudor inconclusive (no result: Sfp PPTase inh)
CC1(C)CC(=O)C(C=Nc2ccc(O)c(N=CC3=C(O)CC(C)(C)CC3=O)c2)=C(O)C1	G9a block 20µM
Cc1cccc(NC(=O)COC(=O)CCc2nc3ccccc3s2)c1C	none (no result: HP1b binding inh, G9a block, Sfp PPTase inh, BAZ2B block, JMJD2A Tudor)
Cc1nc2c(C)cccn2c1/C(O)=C1\C(=O)C(=O)N(CCN2CCOCC2)C1c1ccncc1 (stereo not drawn)	HP1b binding inh inconclusive, BAZ2B block 79µM, JMJD2A Tudor 5.6µM, 12-LOX inh inconclusive
O=C1C(=O)c2c(C(=O)c3ccccc3)coc2-c2ccccc21	G9a block 45µM, Sfp PPTase inh 56µM, BAZ2B block inconclusive, 12-LOX inh inconclusive
Cc1ccccc1N(C)C1CN(Cc2cncs2)C1	none (no result: HP1b binding inh, G9a block, Sfp PPTase inh, BAZ2B block, JMJD2A Tudor)
COc1ccc(-c2cc(CNc3nc(NC(C)C)nc4cc(-c5ccccc5)sc34)on2)cc1	12-LOX inh 45µM (no result: HP1b binding inh, G9a block, Sfp PPTase inh, BAZ2B block, JMJD2A Tudor)

From PubChem
